Rows were chosen to be rich in hits. Some 19% of all compounds tested hit in one or more screens of this group.
HT1080 IDH1KD tx: kills HT-1080 cells with IDH1 knockdown. HT-1080 IDH1 knockdown viability, ATP luminescence, 48 h. Potency, µM (series often up to 46.1 µM), inactives show top-dose activity, negative = toxicity, hits mostly cytotoxic. 2% of 360,000 active. AID 686971;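 further: potency means the concentration at half of the fitted maximal effect; 0% = DMSO wells and -100% = cell-free medium wells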
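After a 2 h attachment period, IDH1KD HT-1080 cells took pin-transferred compound for 48 h at 37 °C; ATP-based luminescence after 10 min room-temperature reagent incubation reported viability.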
HT1080-NT tox: kills 2HG-producing HT-1080-NT fibrosarcoma cells | HT-1080-NT fibrosarcoma viability, CellTiter-Glo ATP luminescence, 48 h | Potency, µM (titrated, usually from 46.1 µM), without a hit: top-dose activity, negative = less viability, most hits filed as cytotoxic | 1.6% of 360,000 active | AID 686970;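 further: NT is the 2HG producing partner of a matched IDH1 knockdown line; potency means the concentration at half of the fitted maximal effect; 0% = DMSO-treated cells and -100% = media-only wells without cells; nearly all actives have a fitted effect of over 55% in size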
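Luminescent CellTiter-Glo readout after 48 hours of compound exposure at 37 degrees C defined viability of HT-1080-NT cells. Activity was normalized to DMSO wells and cell-free media wells; concentration-response curves were fitted and assigned curve classes.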
IL-1B inflam inh: inflammasome signaling inhibition, IL-1 beta readout. THP-1 LPS/ATP IL-1B secretion, AlphaLISA, 16 h; hits give low values. activity change, % at 57.5 µM. 4.7% of 360,000 active. AID 743279; in the data active means activity change below about -50%; inconclusive means mostly about -30% to -49%
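Secreted IL-1B measured by AlphaLISA bead assay after 16 h compound exposure of THP-1 cells; compounds (final up to 57.5 uM) added 1 h before LPS (250 ng/mL) and ATP (1.25 mM) stimulation; lower signal means less secretion.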
TDP1 cell noCPT: qHTS for Inhibitors of human tyrosyl-DNA phosphodiesterase 1 (TDP1): qHTS in cells in absence of CPT; DT40 Tdp1-/- hTDP1 cells, no CPT, ATP luminescence, 48 h; Potency, µM (highest dose often 46.2 µM), for the others: top-dose activity change, negative = growth inhibition, most hits filed as inhibitors; 15% of 420,000 active; AID 686978, 2013; further: potency means the concentration at half of the fitted maximal effect; nearly all actives have a fitted effect of over 55% in size
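Seeded 400 DT40-hTDP1 cells/well (vehicle DMSO, no 20 nM CPT); pinned compounds; ≥48 hr at 37 °C; CellTiter-Glo luminescence as viability measure.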
DT40 TDP1 CPT: DT40-hTDP1 cell growth loss with CPT | chicken DT40 Tdp1-/-;hTDP1 cells + 20 nM CPT, ATP luminescence, 48 h | 12% of 420,000 active | Potency, µM (highest dose often 46.2 µM), without a hit: top-dose activity change, negative = growth inhibition, hits mostly inhibitors; further: potency means the concentration at half of the fitted maximal effect; nearly all actives have a fitted effect of over 55% in size
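Chicken DT40 Tdp1-/- cells stably complemented with human TDP1 were seeded at 400 cells/well in medium containing 20 nM camptothecin, exposed to pin-transferred compounds, and grown at 37 °C for at least 48 hr. Viability was read as ATP luminescence.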
An asterisk follows results filed as active; ! = repeats disagree; [ ] = remark or other dose. Unless noted, the call rests on the fitted dose curve; in most records, active means well fitted curve in the direction sought with a large enough effect; inconclusive means small, poorly fitted or top-dose-only effect, or another doubt; inactive means no such curve, though single readings can be large; an effect the other way counts as inactive or inconclusive. Unless noted, on the % scale 0 is the no-effect control and ±100 the full control effect.

`CCC(=O)c1ccc(NC(C)=O)cc1O` gave HT1080 IDH1KD tx 5%, HT1080-NT tox 6%, IL-1B inflam inh -16, TDP1 cell noCPT -13% and DT40 TDP1 CPT -15%.
`CCC(CO)Oc1cc(NCc2ccc(C)cc2)c2ncn(C(C)C)c2c1` (stereo unspecified) gave HT1080 IDH1KD tx -1%, HT1080-NT tox -11%, IL-1B inflam inh 0, TDP1 cell noCPT inconclusive and DT40 TDP1 CPT inconclusive.
`CC(C)NC(=O)c1cc(C2CCCCN2S(=O)(=O)c2ccccc2)on1` (stereo unspecified) gave HT1080 IDH1KD tx 7%, HT1080-NT tox -13%, IL-1B inflam inh 5, TDP1 cell noCPT -26% and DT40 TDP1 CPT -26%.
Screening O=C(N/N=C/C=C\c1ccccc1[N+](=O)[O-])c1cc(-c2ccccc2)nc2ccccc12 returned HT1080 IDH1KD tx inconclusive, HT1080-NT tox -16%, IL-1B inflam inh -20, TDP1 cell noCPT 15µM* and DT40 TDP1 CPT 23µM*.
For COc1cc(NC(=O)c2ccc(C)cc2)c(OC)cc1NC(=O)CN1CCOCC1 the results were HT1080 IDH1KD tx 13%, HT1080-NT tox 7%, IL-1B inflam inh -19, TDP1 cell noCPT 16µM* and DT40 TDP1 CPT inconclusive.
Screening O=C(Nc1cccc([N+](=O)[O-])c1)c1ccncc1 returned HT1080 IDH1KD tx 20%, HT1080-NT tox 22%, IL-1B inflam inh 22, TDP1 cell noCPT -20% and DT40 TDP1 CPT 0%.
CCOC(=O)CCSc1nc(C)cc(C(F)(F)F)c1C#N was read as HT1080 IDH1KD tx 3%, HT1080-NT tox 0%, IL-1B inflam inh 8, TDP1 cell noCPT -16% and DT40 TDP1 CPT -20%.
`COc1ccc(CN2CCN(c3cccc(C)c3C)CC2)cc1OC` gave HT1080 IDH1KD tx 8%, HT1080-NT tox 19%, IL-1B inflam inh 41, TDP1 cell noCPT 16% and DT40 TDP1 CPT -9%.
For O=C(Nc1ccc([N+](=O)[O-])cc1)c1cn(-c2ccccc2)nc1-c1cc2ccccc2o1 the results were HT1080 IDH1KD tx -3%, HT1080-NT tox -1%, IL-1B inflam inh 5, TDP1 cell noCPT 10µM* and DT40 TDP1 CPT 8.2µM*.
For COc1ccc(CCNC(=O)c2cc3c(=O)n4ccccc4nc3n(C3CCCCC3)c2=N)cc1OC the results were HT1080 IDH1KD tx -5%, HT1080-NT tox -13%, IL-1B inflam inh -9, TDP1 cell noCPT inconclusive and DT40 TDP1 CPT inconclusive.
Screening Cc1ccc(-c2n[nH]c(=O)c3ccccc23)cc1S(=O)(=O)N(C)C returned HT1080 IDH1KD tx -11%, HT1080-NT tox 5%, IL-1B inflam inh 31, TDP1 cell noCPT inconclusive and DT40 TDP1 CPT inconclusive.
Screening Cc1cccc(N=c2oc3cc(O)ccc3cc2C(N)=O)c1 returned HT1080 IDH1KD tx inconclusive, HT1080-NT tox inconclusive, IL-1B inflam inh -19, TDP1 cell noCPT 15µM* and DT40 TDP1 CPT inconclusive.
COc1ccc(OCCn2c(C)nc3cc(C)c(C)cc32)cc1 was read as TDP1 cell noCPT 21µM* and DT40 TDP1 CPT 15µM*.
`CCCOc1ccc(-c2nc(C#N)c(N3CCN(CC)CC3)o2)cc1` gave HT1080 IDH1KD tx -1%, HT1080-NT tox -8%, IL-1B inflam inh -60*, TDP1 cell noCPT inconclusive and DT40 TDP1 CPT inconclusive.
For O=C(Nc1ccc(C(F)(F)F)cc1)C1CC(=O)N(c2ccc3c(c2)OCCO3)C1 (stereo unspecified) the results were HT1080 IDH1KD tx -11%, HT1080-NT tox -5%, IL-1B inflam inh 3, TDP1 cell noCPT -16% and DT40 TDP1 CPT -15%.
C(#Cc1ccccc1)CN1CCCCC1 was read as HT1080 IDH1KD tx 14%, HT1080-NT tox 3%, IL-1B inflam inh 0, TDP1 cell noCPT 4% and DT40 TDP1 CPT 0%.
Screening CSc1ncc(C(=O)NCc2ccc(F)cc2)c(-c2ccccc2)n1 returned TDP1 cell noCPT active and DT40 TDP1 CPT -13%.
O=C(NCCOc1nc(N2CCCCC2)nc(N2CCCCC2)n1)Nc1ccccc1 was read as HT1080 IDH1KD tx -10%, HT1080-NT tox 2%, IL-1B inflam inh -63*, TDP1 cell noCPT 23µM* and DT40 TDP1 CPT inconclusive.
Screening COc1ccc(/C=N/NC(=O)c2cc(-c3ccccc3)nc3ccccc23)c(OC)c1 returned HT1080 IDH1KD tx 0%, HT1080-NT tox -13%, IL-1B inflam inh -24, TDP1 cell noCPT inconclusive and DT40 TDP1 CPT 15µM*.
For COC(=O)CC1C(C)(C)C(=O)C2CC3C4=CC(=O)OC(c5ccoc5)[C@]4(C)CCC3[C@@]1(C)C2=O (stereo partly specified) the results were TDP1 cell noCPT -5% and DT40 TDP1 CPT 2%.
For CCN(CC)CCSc1nnc2c3ccccc3n(CCc3ccccc3)c2n1 the results were HT1080 IDH1KD tx -18%, HT1080-NT tox -21%, IL-1B inflam inh inconclusive, TDP1 cell noCPT inconclusive and DT40 TDP1 CPT inconclusive.
`CCN(CC)c1ccc(NC(=O)C2CC(=O)N(Cc3ccccc3)C2)cc1` (stereo unspecified) gave HT1080 IDH1KD tx -24%, HT1080-NT tox -1%, IL-1B inflam inh -7, TDP1 cell noCPT 12µM* and DT40 TDP1 CPT inconclusive.
Screening Cc1cccc(N2CCN(C(=O)C3CCCCC3)CC2)c1C returned HT1080 IDH1KD tx -7%, HT1080-NT tox -2%, IL-1B inflam inh -65*, TDP1 cell noCPT 18µM* and DT40 TDP1 CPT 29µM*.
For CCc1nnc(NC(=O)c2sc3nc4c(cc3c2N)CCCCCC4)s1 the results were HT1080 IDH1KD tx inconclusive, HT1080-NT tox inconclusive, IL-1B inflam inh -72*, TDP1 cell noCPT inconclusive and DT40 TDP1 CPT -4%.
CN(C)C1(CNC(=O)C2CCN(S(=O)(=O)c3cccc(C(F)(F)F)c3)CC2)CCCCC1 was read as HT1080 IDH1KD tx -8%, HT1080-NT tox -5%, IL-1B inflam inh -10, TDP1 cell noCPT -25% and DT40 TDP1 CPT -4%.
`CCNc1nc(N)c(C(=O)C23CC4CC(CC(C4)C2)C3)s1` gave HT1080 IDH1KD tx -2%, HT1080-NT tox -6%, IL-1B inflam inh 11, TDP1 cell noCPT inconclusive and DT40 TDP1 CPT inconclusive.
For Cc1ccc(NC(=O)C(C)OC(=O)c2ccc(NC(=O)CC#N)cc2)cc1S(=O)(=O)N1CCOCC1 (stereo unspecified) the results were HT1080 IDH1KD tx -14%, HT1080-NT tox -1%, IL-1B inflam inh -7, TDP1 cell noCPT -16% and DT40 TDP1 CPT 15%.
O=C(NCc1ccccc1)C(c1ccncc1)N(C(=O)c1csnn1)c1cccc(F)c1 (stereo unspecified) was read as HT1080 IDH1KD tx -8%, HT1080-NT tox 13%, IL-1B inflam inh 8, TDP1 cell noCPT -5% and DT40 TDP1 CPT 4%.
Screening CCOc1[nH]n(-c2ccccc2)c(=O)c1C=Nc1ccccc1 returned HT1080 IDH1KD tx inconclusive, HT1080-NT tox inconclusive, IL-1B inflam inh 16, TDP1 cell noCPT 5.8µM* and DT40 TDP1 CPT 6.5µM*.

Screens deposited in PubChem BioAssay by National Center for Advancing Translational Sciences (NCATS).
